In the library only some 3.2% were active in any assay of this set; here they are far more common.
Rce1 inhib = blocks yeast Ras-converting enzyme. Q03530. yeast membranes, quenched prenylated peptide cleavage fluorescence. calls only. 0.27% of 290,000 active;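 active means fall in fluorescence gain of 50% or more versus controls, with final raw signal at or below 3038400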;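 further: plate controls were neutral control wells for no effect and wells lacking membranes for full effect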
CHT allo act = human CHT allosteric activation; Q9GZV3; CHT-expressing cells, membrane potential dye, choline EC20; active compounds read high; LV-AA mutant CHT in HEK293 cells; B-score at 10 µM; 0.49% of 310,000 active; AID 488977;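 active means initial fluorescence not abnormally high and integrated response B-score, plate-corrected, over 3 SD above library mean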
TMEM16A act = activates or potentiates the mouse TMEM16A chloride channel; Q8BHY3; HEK293 TMEM16A/YFP-H148Q/I152L, iodide quench fluorescence; active compounds read low; B-score at 10 µM; 0.3% of 340,000 active; AID 623877;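 active means fluorescence-ratio B-score plate-corrected deviation score at least 3 library SD below zero, with starting fluorescence score within 5 deviations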;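 further: channel opened by trigger with iodide after compound preincubation; score built on the fluorescence ratio of max minus min over baseline; more negative score means more quench and so TMEM16A activation or potentiation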
Kir21 block = inhibitors of mouse Kir2.1 inward-rectifier potassium channel; P35561; HEK293-Kir2.1, FluxOR thallium flux fluorescence; active compounds read low; 0.85% of 310,000 active; B-score at 10 µM;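 active means fluorescence ratio B-score at or below minus 3 SD of library scores, with starting-brightness B-score within 2 SD, cut at about -4.2 in these data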;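 further: channel flux triggered by added potassium and thallium sulfate stimulus; B-score of peak minus minimum fluorescence over baseline after thallium stimulus; more negative B-score means stronger Kir2.1 block with less thallium influx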
Target sequence (P35561 whole entry, looked up): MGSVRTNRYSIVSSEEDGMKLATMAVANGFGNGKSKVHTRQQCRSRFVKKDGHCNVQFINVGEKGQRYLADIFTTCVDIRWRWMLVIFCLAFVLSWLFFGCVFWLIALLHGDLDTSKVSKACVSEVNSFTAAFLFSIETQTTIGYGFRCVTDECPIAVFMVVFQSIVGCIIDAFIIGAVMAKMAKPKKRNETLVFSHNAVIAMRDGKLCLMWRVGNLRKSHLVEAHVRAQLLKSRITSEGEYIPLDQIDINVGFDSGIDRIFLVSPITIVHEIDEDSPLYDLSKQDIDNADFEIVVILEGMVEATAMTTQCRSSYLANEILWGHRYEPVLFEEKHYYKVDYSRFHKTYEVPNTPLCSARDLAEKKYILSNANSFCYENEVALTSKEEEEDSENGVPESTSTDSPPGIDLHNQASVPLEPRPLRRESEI
TMEM16A inh = blocks the mouse calcium-activated chloride channel TMEM16A | Q8BHY3 | HEK293 TMEM16A/YFP iodide influx fluorescence, ionomycin | normalized B-score (activity score, 25-100; higher = stronger inhibition) at 10 µM | 1.2% of 310,000 active | AID 588511;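 active means ratio plate-corrected score three or more library SD toward inhibition, starting fluorescence score within five deviations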;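 further: score derived from kinetic fluorescence span divided by baseline fluorescence per well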
CHT block = inhibitors of human choline transporter CHT. Q9GZV3. CHT-expressing cells, membrane potential dye, choline response; active compounds read low. B-score at 10 µM. 0.86% of 310,000 active. AID 488975;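 active means B-score over 3 SD under the library average, and starting fluorescence ratio not unusually high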;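 further: choline stimulus applied at its EC90 after an EC20 pre-addition; B-score computed on integrated fluorescence ratio after choline addition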
CHT inh conf = confirmation of human choline transporter CHT inhibitors; shares compounds with CHT block; CHT-expressing cells, choline membrane potential dye; LV-to-AA substituted CHT, HEK293 cells; CHT activity remaining % of control (active compounds read low), % at 10 µM; 70% of 2,400 active;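 active means choline transporter activity left, mean of duplicates at 10 µM, below buffer-only control mean minus 3 SD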;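 further: depolarization triggered by choline at its EC90 following an EC20 pre-addition; 0% = hemicholinium-3 full block and 100% = buffer-only control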
HEK293 CHT ctr = counter-screen for CHT inhibitors: effect in parental HEK293 cells; shares compounds with CHT block; membrane potential dye, choline response; active = decrease or increase beyond buffer ±3SD; membrane potential ratio readout (active if shifted either direction beyond buffer ±3SD; no single direction) at 10 µM; 4% of 2,400 active;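 further: parental cells lack the transporter so any hit is non-specific; ratio is peak minus trough fluorescence over baseline after EC90 choline challenge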
Active calls of the source: *; i = inactive; ? = inconclusive; . = not tested or not shown.

SMILES	Rce1 inhib	CHT allo act	TMEM16A act	Kir21 block	TMEM16A inh	CHT block	CHT inh conf	HEK293 CHT ctr
O=C(OCC1CCC=CO1)C1CCC=CO1 (configuration not stated)	.	.	i	.	.	.	.	.
Cc1ccc(S(=O)(=O)/N=C(/c2ccc(F)cc2)N(C)C)cc1	i	.	i	-0.55	i	.	.	.
Cc1c(Cc2ccccc2)c(=O)oc2cc(O)ccc12	?	i	i	0.59	i	-6.5*	i	i
CCCCNS(=O)(=O)c1ccc(NC(=O)Cc2ccccc2[N+](=O)[O-])cc1	i	i	i	1.3	i	-6*	43%*	i
N#Cc1c(N)nc(SCc2ccccn2)c(C#N)c1-c1cccs1	i	i	i	0.75	i	-7.3*	49%*	i
COc1ccc(OCc2cccc(C(=O)Nn3cc([N+](=O)[O-])cn3)c2)cc1	i	i	i	1.1	i	-7.1*	69%*	i
CCOC(=O)c1cnc2c(C(F)(F)F)cccc2c1N1CCN(C)CC1	i	i	i	-1.6	i	-10*	30%*	3.3*
Cc1ncoc1C(=O)N1CCc2c([nH]c3ccccc23)C1c1ccccc1F (configuration not stated)	i	i	i	-0.32	i	i	.	.
Cc1n[nH]c(C)c1Sc1ccccc1N=Cc1cc(Cl)cc([N+](=O)[O-])c1O	i	i	i	2	i	-7.9*	36%*	i
CCOc1ccccc1NC(=O)CSc1nc2ccccc2nc1N1CCCC1	i	i	i	-0.09	i	-5.5*	i	i
CN(c1ccc(O)cc1)c1nc(-c2cccs2)cs1	i	i	i	-0.13	25*	-5.1*	70%*	i
COc1ccccc1C(=O)NNC(=S)NC(=O)c1sc2ccccc2c1Cl	i	i	-6.2*	1.1	100*	-6.6*	57%*	i
CCC(C)Nc1nc2c(c(=O)[nH]c(=O)n2C)n1CCC(C)C (configuration not stated)	i	i	i	-0.01	i	-8.3*	i	i
N#C/C(=N\Nc1ccc([N+](=O)[O-])cc1)C(N)=S	i	i	i	-0.08	100*	-9.4*	-9.8%*	i
COc1ccc(C(=O)NC2CCc3ccccc32)cc1OC1CCN(C(C)C)CC1 (configuration not stated)	i	i	i	0.01	i	-9*	16%*	i
CC(=O)OC(c1nc2ccccc2c(=O)n1C1CC2(OC1=O)c1ccccc1N1C(=O)C(C)(C)N(O)C12)C(C)C (configuration not stated)	i	i	i	0.19	i	i	.	.
COC(=O)C(C)Sc1nc2c(c(=O)[nH]c(=O)n2C)n1CCC(C)C (configuration not stated)	i	i	.	-0.57	i	-5.1*	40%*	i
COc1cc(C(c2nnnn2C2CCCC2)N2CCN(C(=O)c3ccco3)CC2)cc(OC)c1OC (configuration not stated)	i	i	i	-0.58	i	i	.	.
Cc1ccc(CS(=O)(=O)CCC(=O)NCc2ccccc2Cl)cc1	i	i	i	1.7	i	i	.	.
CCN1CCN(c2cc(C)c3cc(NC(=S)N4CC(C)CC(C)C4)ccc3n2)CC1 (configuration not stated)	i	.	i	-1.4	.	.	.	.
Cc1ccc(N=Cc2cc(Cc3ccccc3Cl)cc([N+](=O)[O-])c2O)c(O)c1	i	i	i	1.9	i	-7.8*	64%*	i
CC(C)(C)C(=O)NC(=S)Nc1cc(C(F)(F)F)ccc1N1CCOCC1	i	i	i	1.5	i	-5*	i	i
Cc1ccc(-c2nn(-c3ccccn3)c(=O)c3ccccc23)cc1	i	i	i	-1.6	i	-5.2*	67%*	i
O=C(/C=C/c1ccc(F)cc1)c1ccccc1Br	i	i	i	-1.5	i	i	.	.
Cc1ccc(C(=O)N(CC(=O)NC2CCCC2)c2ccccc2Cl)s1	i	i	i	1.8	i	i	.	.
SMILES	Rce1 inhib	CHT allo act	TMEM16A act	Kir21 block	TMEM16A inh	CHT block	CHT inh conf	HEK293 CHT ctr
CCCCCCn1c(=O)c(F)cn(Cc2ccc(OC)c([N+](=O)[O-])c2)c1=O	i	i	i	-0.66	i	-6.7*	i	i
CCOc1ccc(NC(=S)NNC(=S)Nc2cccc(C(F)(F)F)c2)cc1	i	i	i	0.37	i	i	.	.
Cc1ccc(S(=O)(=O)N2CCOCC2)cc1NC(=O)CSCc1c(C)noc1C	.	.	i	.	.	.	.	.
N#Cc1ccccc1OCC(=O)NCC(c1ccc(F)cc1)N1CCOCC1 (configuration not stated)	.	.	i	.	.	.	.	.
COc1cc(CNCc2cc(OC)c(OC)c(OC)c2)cc(OC)c1	i	i	i	-0.82	i	i	.	.
CN(C)S(=O)(=O)c1cccc(-c2nnc(SCC(=O)NCCCCCC(=O)O)n2-c2ccc(F)cc2)c1	i	i	i	-0.84	i	i	.	.
CC(=O)NN1C(=O)c2ccc(Oc3cccc([N+](=O)[O-])c3)cc2C1=O	i	i	i	-0.08	i	-8.3*	23%*	i
O=C(Nc1ccc(Cl)cc1)Nc1ccc(N2CCC(C(F)(F)F)CC2)nc1	i	i	i	0.08	i	-6.1*	i	i
COC(=O)/C(=C/c1c[nH]c2ccccc12)[N+](=O)[O-]	i	i	i	-1.2	i	-4.9*	58%*	i
O=C(Nc1ccc(S(=O)(=O)NC2=NCCCCC2)cc1)c1ccc(Cl)cc1Cl	i	i	i	-0.18	i	-12*	-7.3%*	i
COc1ccc(OCCN2C(=O)c3ccccc3C2=O)c([N+](=O)[O-])c1	i	i	i	0.16	i	i	.	.
O=C1C(Cl)=C(O)C2(Cl)C(Cl)=C(Cl)C12Cl (configuration not stated)	.	.	i	.	.	.	.	.
Cc1cccc(C(=O)NNC(=S)NC(=O)c2ccccc2)c1	i	i	i	1.3	100*	-7.4*	41%*	i
Cc1ccc(N2CC(C(=O)Nc3nnc(C)s3)CC2=O)cc1 (configuration not stated)	i	i	i	-0.65	i	i	.	.
CN1CCN(c2ccc(S(=O)(=O)N3CCCCC3)cc2NC(=O)CSCc2ccccc2)CC1	i	i	i	0.91	i	-6.8*	48%*	i
